Measurements: PubChem BioAssay (NCATS)
Activity calls are given as the source filed them. A call without a number means that no potency is given here. The call rests on the fitted dose curve; in most records, active means well fitted activation curve with a large enough effect; inconclusive means small, poorly fitted or top-dose-only effect; inactive means no such curve, though single readings can be large or run the other way.

target: Parathyroid hormone/parathyroid hormone-related peptide receptor (Homo sapiens) (UniProt Q03431); assay: qHTS for PTHR1 Agonists: Optimization Screen against the NCGC LOPAC library (AID 1347079); conditions: HEK293 GP2 PTHR1 GloSensor cAMP luminescence, 1 h; series mostly up to 57.1 µM
Sequence (Q03431 whole entry, looked up): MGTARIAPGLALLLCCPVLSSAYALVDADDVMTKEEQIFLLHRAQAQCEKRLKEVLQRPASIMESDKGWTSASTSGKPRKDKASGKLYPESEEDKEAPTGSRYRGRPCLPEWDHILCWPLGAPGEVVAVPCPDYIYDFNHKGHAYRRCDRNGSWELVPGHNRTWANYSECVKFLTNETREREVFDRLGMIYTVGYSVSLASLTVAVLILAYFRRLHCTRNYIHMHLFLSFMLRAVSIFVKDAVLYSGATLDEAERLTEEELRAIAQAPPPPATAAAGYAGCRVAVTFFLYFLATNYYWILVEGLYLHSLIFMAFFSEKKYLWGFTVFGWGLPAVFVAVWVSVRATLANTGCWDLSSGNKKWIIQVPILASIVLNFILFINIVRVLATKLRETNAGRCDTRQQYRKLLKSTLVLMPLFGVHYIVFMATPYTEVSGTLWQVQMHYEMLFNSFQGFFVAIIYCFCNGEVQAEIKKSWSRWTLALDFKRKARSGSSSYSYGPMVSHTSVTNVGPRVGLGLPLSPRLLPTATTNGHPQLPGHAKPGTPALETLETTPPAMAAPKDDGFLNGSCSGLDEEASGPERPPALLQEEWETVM
Excerpt: The goal of the proposed studies is to discover new compounds that act as potent agonists on the parathyroid hormone receptor type-1 (PTHR1). The PTHR1 plays critical roles in maintaining blood calcium and phosphate levels, as well as in controlling bone remodeling. PTHR1 agonists could thus be useful for treating diseases such as hypoparathyroidism and osteoporosis. In the former disease, an agonist drug would help maintain normal blood calcium and phosphate levels under conditions of parathyroid hormone deficiency. In the latter disease, an agonist drug would stimulate new bone formation and thus reduce the risk of fracture, under conditions of bone fragility, as occurs in aging. We performed an optimization assay of the quantitative high-throughput screening (qHTS) for the parathyroid hormone receptor type-1 (PTHR1) against the NCGC LOPAC library collection of […] compounds using a unique HEK-293-derived cell line (GP2) that expresses the PTHR1 and a GloSensor cAMP reporter construct. Increase in signal (activation / agonist) is the desired outcome for compounds of interest. NIH Chemical Genomics Center [NCGC] NIH Molecular Libraries Probe Production Centers Network [MLPCN] MLPCN Grant: P01 DK011794 Assay Submitter (PI): Thomas Gardella PhD, Massachusetts General Hospital
Reagents / Controls: M-PTH (1-15) peptide hormone fragments was provided by the assay provider and was used as a control. Column 1 was treated with M-PTH titration (1:2 dilution) beginning with a final concentration of 10uM. Column 2 was treated with M-PTH final concentration of 10uM. Columns 3 and 4 were treated with DMSO only to assess background and noise signal. Assay Steps: Four microLiter of cells suspension was dispensed in a 1536-well assay plate at a final density of 3000 cells/well. The plates were incubated overnight, after which 4uL of 0.5mM of BloTium Luciferin plus 0.5mM IBMX was added. Next, the plate was incubated at 37C for 1hr before 23nL of compound (at various final concentrations from 40uM to 0.32uM) and control were added using a 1536-well array Kalypsys pin-tool. The treated plates were again incubated at 37C for another hour. Luminescence signal was obtained using the PerkinElmer ViewLux plate reader after 15min or room temperature incubation.

Q: Which Potency does the source give for `O=C1N=C(O)CN1/N=C/c1ccc(-c2ccc([N+](=O)[O-])cc2)o1` here?
A: inactive

Q: `Nc1cc(=O)[nH]c(N)n1` was tested. Which Potency did it give?
A: inactive

Q: How did the Potency turn out when `CC(C(O)c1ccc(O)cc1)N1CCC(Cc2ccccc2)CC1` (stereo not given) was run?
A: inactive

Q: For `CSc1ccc2c(c1)C(N1CCN(C)CC1)Cc1ccccc1S2` (stereo not given), which Potency is on record?
A: inactive

Q: Which Potency does the source give for `CCN(CC)CCOC(=O)C1(C2CCCCC2)CCCCC1` here?
A: inactive

Q: With `NC(N)=NCCC[C@H](N)C(=O)O` as the compound, how does the Potency read?
A: inactive

Q: With `CC(C)(C(=O)O)c1ccc(C(O)CCCN2CCC(C(O)(c3ccccc3)c3ccccc3)CC2)cc1` (stereo not given) as the compound, how does the Potency read?
A: inactive

Q: How did the Potency turn out when `CCCn1cnc2c1c(=O)n(CCCCC(C)=O)c(=O)n2C` was run?
A: inactive

Q: `Cc1cc(N)c2ccccc2[n+]1CCCCCCCCCC[n+]1c(C)cc(N)c2ccccc21` was tested. Which Potency did it give?
A: inactive

Q: With `CCN(CC)CCNC(=O)c1cc(Cl)c(N)cc1OC` as the compound, how does the Potency read?
A: inactive

Q: How did the Potency turn out when `C#CCN(C)Cc1ccccc1` was run?
A: inactive

Q: How did the Potency turn out when `CCN(CC)CCCC(C)Nc1c2ccc(Cl)cc2nc2ccc(OC)cc12` (stereo not given) was run?
A: inactive

Q: How did the Potency turn out when `C[C@](N)(Cc1ccc(O)cc1)C(=O)O` was run?
A: inactive

Q: For `C[C@]12CC[C@@H]3c4ccc(O)cc4CC[C@H]3[C@@H]1CCC2=O`, which Potency is on record?
A: inactive

Q: For `CC(C)(C)[C@]1(O)CCN2C[C@H]3c4ccccc4CCc4cccc(c43)[C@@H]2C1`, which Potency is on record?
A: inactive

Q: For `CC(=O)OCC(=O)[C@@]1(O)CC[C@H]2[C@@H]3CCC4=CC(=O)CC[C@]4(C)[C@H]3C(=O)C[C@@]21C`, which Potency is on record?
A: inactive

Q: For `CC1=C(/C=C/C(C)=C/C=C/C(C)=C/C(=O)O)C(C)(C)CCC1`, which Potency is on record?
A: inactive

Q: For `NC(=O)c1ncn([C@@H]2O[C@H](CO)[C@@H](O)[C@H]2O)n1`, which Potency is on record?
A: inactive

Q: With `CC(CN1c2ccccc2Sc2ccccc21)N(C)C` (stereo not given) as the compound, how does the Potency read?
A: inactive

Q: How did the Potency turn out when `N=c1c[n+](N2CCOCC2)[n-]o1` was run?
A: inactive

Q: For `CN(C)CCCN1c2ccccc2CCc2ccccc21`, which Potency is on record?
A: inactive

Q: `OCCN1CCN(CCCN2c3ccccc3Sc3ccc(Cl)cc32)CC1` was tested. Which Potency did it give?
A: inactive

Q: `CC(C)(C)c1onc(OCP(=O)(O)O)c1CC(N)C(=O)O` (stereo not given) was tested. Which Potency did it give?
A: inactive

Q: Which Potency does the source give for `CNCCCC1c2ccccc2C=Cc2ccccc21` here?
A: inactive

Q: How did the Potency turn out when `OCc1cc(C(O)CNCCCCCCOCCCCc2ccccc2)ccc1O` (stereo not given) was run?
A: inactive

Q: For `CC1=C(CC(=O)O)c2cc(F)ccc2/C1=C\c1ccc(S(C)(=O)=O)cc1`, which Potency is on record?
A: inactive

Q: How did the Potency turn out when `CN(C)CCOC(C)(c1ccccc1)c1ccccn1` (stereo not given) was run?
A: inactive

Q: `CCN(CC)C(C)CN1c2ccccc2Sc2ccccc21` (stereo not given) was tested. Which Potency did it give?
A: inactive

Q: Which Potency does the source give for `CSc1ccc2c(c1)N(CCC1CCCCN1C)c1ccccc1S2` (stereo not given) here?
A: inactive

Q: How did the Potency turn out when `CC[C@H]1CN2CCc3cc(OC)c(OC)cc3[C@@H]2C[C@@H]1C[C@H]1NCCc2cc(OC)c(OC)cc21` was run?
A: inactive

Q: `COc1ccc(Cl)cc1C(=O)NCCc1ccc(S(=O)(=O)NC(=O)NC2CCCCC2)cc1` was tested. Which Potency did it give?
A: inactive

Q: `CC(CN(C)C)CN1c2ccccc2CCc2ccccc21` (stereo not given) was tested. Which Potency did it give?
A: inactive

Q: `C=Cc1c(C)c2cc3[nH]c(cc4nc(cc5nc(cc1[nH]2)C(C)=C5CCC(=O)O)C(CCC(=O)O)=C4C)c(C)c3C=C` was tested. Which Potency did it give?
A: inactive

Q: Which Potency does the source give for `CN(C)CC[C@@H](c1ccc(Cl)cc1)c1ccccn1` here?
A: inactive

Q: With `CN(C)CCC=C1c2ccccc2CCc2ccccc21` as the compound, how does the Potency read?
A: inactive

Q: How did the Potency turn out when `CNCC(O)c1ccc(O)c(O)c1` (stereo not given) was run?
A: inactive

Q: How did the Potency turn out when `CNCCC(Oc1ccc(C(F)(F)F)cc1)c1ccccc1` (stereo not given) was run?
A: inactive

Q: With `COC(=O)C1=C(C)NC(C)=C(C(=O)OC)C1c1ccccc1[N+](=O)[O-]` as the compound, how does the Potency read?
A: inactive

Q: `CCCCCCCCCCCCCCCC(=O)NCCO` was tested. Which Potency did it give?
A: inactive

Q: `CN(C)CCCN1c2ccccc2Sc2ccc(Cl)cc21` was tested. Which Potency did it give?
A: inactive
